Assay results reported in PubChem BioAssay (Tox21).
Records with an inconclusive call do not appear. Unmarked numbers belong to inactive results. The source made the active and inactive calls. Calls come from the whole dose curve; as a rule, active = well fitted cell-killing curve with a large enough effect in the repeat runs; inconclusive = weak or mixed curves, or effect the other way; inactive = flat fitted curve, though single readings scatter.

Experiment: qHTS assay to identify small molecule agonists of the androgen receptor (AR) signaling pathway in the presence of an antagonist - cell viability counter screen (AID 1259379); note: nearly all actives have a fitted effect of over 25% in size
Conditions: MDA-kb2 viability, CellTiter-Fluor, 16 h; series mostly up to 92.4 µM; activity change, negative = cytotoxicity: at the top concentration
Source text: National Center for Advancing Translational Sciences [NCATS]
NIH Chemical Genomics Center [NCGC]
U.S. Environmental Protection Agency [EPA]
National Institutes of Environmental Health Sciences [NIEHS]
National Toxicology Program [NTP]
U.S. Food and Drug Administration [FDA]
Androgen receptor (AR) is an important member of nuclear receptor family. Its signaling plays a critical role in AR-dependent prostate cancer and other androgen related diseases. Considerable attention has been given in the past decades to develop methods to study and screen for the environmental chemicals that have the potential to interfere with metabolic homeostasis, reproduction, developmental and behavioral functions. Therefore AR binding assay for screening against androgen agonists and antagonists can be used to identify potential endocrine disruptors.
MDA-kb2 cells (from ATCC, deposited by Wilson et al.) are human breast carcinoma cells that were stably transfected with a luciferase reporter gene under control of the MMTV promoter that contains response elements for both androgen receptor (AR) and glucocorticoid receptor (GR). This particular screening for measuring luciferase reporter gene activity using MDA-kb2 cells against Tox21 10K library compounds is a confirmation study on agonist mode screening in the presence of AR-antagonist compound (Nilutamide) at 3.0uM final concentration. The cytotoxicity of the compounds was tested in parallel by measuring the cell viability using CellTiter-Fluor assay system (Promega, Madison, WI) in the same wells.
Tox21 Assay Protocol Summary:
MDA-kb2 cells (cells cultured without CO2) were dispensed at 3,000 cells/well in 4uL of culture medium into white wall/solid-bottom 1536-well plates (Corning Life Sciences, Corning, NY) using a Multidrop Combi (Thermo Fisher Scientific Inc., Waltham, MA) dispenser. The assay plates were incubated at 37C and 0% CO2 for 5hr. One uL of 3.0uM (final concentration) Nilutamide or assay buffer was added using two separate tips of Flying Reagent Dispenser (FRD, Aurora Discovery, San Diego, CA). Then 23nL of compounds dissolved in DMSO at 15 concentrations and positive controls were transferred to the assay plates using a Pintool station (Wako, San Diego, CA). The assay plates were incubated at 37C and 0% CO2 for 16 hr. After 15hr incubation at 37C, 1uL/well CellTiter-Fluor reagent (Promega Corporation) was added to each well of the assay plates using FRD. After 1hr incubation at 37C and 0% CO2, the fluorescence signal was measured using a ViewLux plate reader (PerkinElmer, Shelton, CT).
% is set by controls: 0 for no effect and ±100 for the full control effect.

Row | SMILES | Potency | activity change, negative = cytotoxicity
1 | Nc1cc(Cl)cc(C(=O)O)c1Cl | inactive | –
2 | C[C@H]1[C@@H]2Cc3ccc(O)cc3[C@@]1(C)CCN2C | – | -0.0093% [at 240 µM]
3 | N#CC(C#N)=Cc1ccc(O)c(O)c1 | – | -4.48% [at 42.5 µM]
4 | CCCCCCCCP(=O)(O)O | – | -1.13%
5 | COCc1cnc(C2=NC(C)(C(C)C)C(=O)N2)c(C(=O)O)c1 (stereo not given) | – | 1.87%
6 | CC(C)C1(C)N=C(c2ncccc2C(=O)O)NC1=O (stereo not given) | – | -0.407%
7 | ClCc1ccccc1Cl | – | 1.35%
8 | CCOP(=S)(S)OCC | – | -0.179%
9 | Cc1nnc(-c2ccccc2)c(=O)n1N | – | 1.52%
10 | Nc1cccc2ccccc12 | inactive | –
11 | CC(C)[C@@H](C(=O)O[C@@H](C#N)c1cccc(Oc2ccccc2)c1)c1ccc(Cl)cc1 | inactive | –
12 | O=C(Cc1ccccc1)c1ccccc1 | – | 4.57%
13 | C[N+]1(CCC(C(N)=O)(c2ccccc2)c2ccccc2)CCCCC1 | – | -1.85% [at 42.5 µM]
14 | NCCc1cc(O)c(O)cc1O | – | -6.31% [at 42.5 µM]
15 | CCCC(C)(COC(N)=O)COC(=O)NC(C)C (stereo not given) | inactive | –
16 | c1ccc2sc(SNC3CCCCC3)nc2c1 | inactive | –
17 | O=C(N[C@H]1CN2CCC1CC2)c1ccc2c(c1)OCCO2 | – | -2.62%
18 | NC(=O)CF | – | 1.43%
19 | FC(F)OC(F)(F)C(F)Cl (stereo not given) | – | 3.46%
20 | C=C(Cl)Cl | – | -0.762%

Row | SMILES | Potency | activity change, negative = cytotoxicity
21 | Oc1cccc(Cl)c1 | – | -0.3%
22 | Nc1ccccc1C(=O)OCCc1ccccc1 | inactive | –
23 | CC(Oc1cccc(Cl)c1)C(=O)O (stereo not given) | – | 4.2%
24 | COc1ccc(C(O)(c2cncnc2)C2CC2)cc1 (stereo not given) | – | -1.7%
25 | CC(Oc1cc(Cl)c(Cl)cc1Cl)C(=O)O (stereo not given) | – | 1.56%
26 | CC(C)CCCCCCCOC(=O)c1ccccc1C(=O)OCCCCCCCC(C)C | – | -1.35%
27 | O=C=NC1CCCCC1 | – | 3.7%
28 | C=CCOC(=O)C(C)(C)OC(=O)c1cc(-n2c(=O)cc(C(F)(F)F)n(C)c2=O)ccc1Cl | – | -5.31%
29 | NP(N)(=O)NC(=O)c1ccc(F)cc1 | – | 2.17% [at 42.5 µM]
30 | O=C(O)c1cc(I)cc(I)c1I | – | -2.22%
31 | CC(C)(c1ccccc1)c1cc(-n2nc3ccccc3n2)c(O)c(C(C)(C)c2ccccc2)c1 | – | 2.3% [at 42.5 µM]
32 | Cc1ncc(C[n+]2csc(CCO)c2C)c(N)n1 | – | 0.746%
33 | C[C@]12CC[C@H]3[C@@H](CCC4=CC(=O)CC[C@@H]43)[C@@H]1CC[C@@H]2OC(=O)CCc1ccccc1 | – | 2.88% [at 42.5 µM]
34 | C[C@]12C=CC3=C4CCC(=O)C=C4CC[C@H]3[C@@H]1CC[C@@H]2O | inactive | –
35 | CN(C)N | – | 1.73%
36 | FC(Cl)(Cl)C(F)(Cl)Cl | – | 1.38%
37 | CCOP(=O)(SC(C)CC)N1CCSC1=O (stereo not given) | – | 2.03%
38 | CC(=O)OC(c1ccccc1)C(Cl)(Cl)Cl (stereo not given) | – | -7.23%
39 | CCOP(=O)(O)C(N)=O | – | 2.62%
40 | O=C(O)C(Cl)(Cl)Br | – | 3.33%
